# TIM10 inh – growth inhibitors of TIM10 yeast strain; S. cerevisiae TIM10 strain growth, BacTiter-Glo luminescence, 24 h; inhibition, % at 10 µM; 330,000 tested, 1.4% active;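 active = inhibition of 40% or more at the single tested concentration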;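 note: wild-type TIM10 isogenic control strain grown at permissive 25 °C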
# tim10-1 inh – inhibits growth of tim10-1 mutant yeast | S. cerevisiae tim10-1 ts strain growth, BacTiter-Glo, 24 h | inhibition, % at 20 µM | 330,000 tested, 2.2% active | AID 463190;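 active = inhibition of at least 40%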;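 note: mutant grown at 25 °C; 0% = DMSO wells with yeast and 100% = wells holding no yeast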
# SKKanGAS inh – blocks kanamycin growth of S. pyogenes SKKanGAS strain; BacTiter-Glo, 6 h; inhibition, % at 7.5 µM; 300,000 tested, 1.3% active;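 active = mean replicate score, as percent of positive control median, at least 50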;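 note: strain carries kanamycin resistance gene driven by streptokinase promoter and grows in 40 µg/ml kanamycin; loss of luminescence reflects streptokinase promoter inhibition or plain growth inhibition; 0% = median of DMSO wells and 100% = positive control at its reference dose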
# tim23-1 inh – growth inhibitors of tim23-1 mutant yeast. S. cerevisiae tim23-1 growth, BacTiter-Glo luminescence, 24 h. inhibition, % at 20 µM. 330,000 tested, 1.3% active. AID 463212;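 active = growth inhibition of the mutant yeast at or above 50%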;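 note: temperature-sensitive mutant grown at 25 °C; plate controls were DMSO-treated mutant yeast for no effect and medium wells lacking yeast for full effect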
# PfHsp90 set2 – growth inhibition of yeast expressing Plasmodium Hsp90. S. cerevisiae expressing PfHsp90, BacTiter-Glo ATP, 48 h; yeast lacking PDR1 and PDR3 efflux regulators. inhibition, % at 9.4 µM. 310,000 tested, 0.32% active;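 active = every replicate shows inhibition above about 80%, whatever the replicate mean, limit read from the data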;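 note: 0% = DMSO neutral controls and 100% = 20 µM radicicol positive controls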
# NALP1 yeast inh – blocks the NALP1 inflammasome reconstituted in yeast; S. cerevisiae NALP1/ASC/caspase-1 growth, X-gal OD620, 72 h; inhibition, % at 10 µM; 280,000 tested, 0.61% active; in the data active = inhibition mostly above about 24%, no sharp cut-off; inactive = mostly below about 32%
# tim10-1 confirm – tim10-1 yeast growth inhibition, confirmed | shares compounds with tim10-1 inh | 7,400 tested, 56% active | S. cerevisiae tim10-1 ts strain growth, BacTiter-Glo, 24 h | AID 463213 | inhibition, % at 20 µM;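 active = inhibition of yeast growth at or above a set limit in either of two repeat tests at 20 µM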;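 note: tim10-1 mutant grown at permissive 25 °C to find synthetic lethal compounds; 0% = DMSO yeast wells and 100% = medium wells without yeast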
# Numbers without * were called inactive; nt = not tested or not shown. Only some compounds are listed: those with a hit (about 4.8% of all), similar ones and a draw of the others.
SMILES,TIM10 inh,tim10-1 inh,SKKanGAS inh,tim23-1 inh,PfHsp90 set2,NALP1 yeast inh,tim10-1 confirm
CCCc1cc(=O)oc2cc(OCC(=O)NCc3ccccn3)ccc12,12,1,2,12,14,9,nt
O=C(NCCSc1ccccc1)c1ccc(Br)cc1,-34,-25,0,-6,23,33,nt
Cc1ccc(C)c(OCCC(=O)OCC(=O)N2CCN(S(=O)(=O)c3ccc(Cl)cc3)CC2)c1,33,45*,2,28,11,nt,29*
CCN(CC)CCN(C(=O)c1ccc2c(c1)CCCC2)c1nc2ccc(OC)cc2s1,22,52*,-1,34,26,28,36*
Cc1ccc(S(=O)(=O)NCCN2CCOCC2)cc1,3,16,10,25,-25,6,nt
CCOc1ccc2cc(C3CC(c4ccco4)=NN3S(=O)(=O)c3ccccc3)c(Cl)nc2c1 (stereo not given),10,13,17,30,-5,26,nt
CC(=O)c1sc(N/N=C2\CC3CCC2(C)C3(C)C)nc1C (stereo not given),26,43*,12,30,-6,0,23
CCOC(=O)C1Nc2ccc(C(F)(F)F)cc2C2c3ccccc3CC12 (stereo not given),-9,57*,27,0,-4,nt,53*
Cc1ccc(C2CC2C(=O)NNC(=S)Nc2cccc(Cl)c2)cc1 (stereo not given),18,35,5,15,5,-4,nt
CC1=Nc2cc(C(=O)N3CCCCC3)ccc2Sc2ccc(C)cc21,10,45*,8,32,20,18,0
CCOc1ccc(NC(=O)CSc2nc(N3CCOCC3)nc(N3CCOCC3)n2)cc1,14,10,3,14,-5,13,nt
CCC(C)(C)NC(=O)CN(CC1CCCO1)C(=O)CNS(=O)(=O)c1ccccc1 (stereo not given),-13,0,11,4,-34,-18,nt
COc1ccc(C(=O)N/N=C\c2coc3ccc(C)cc3c2=O)cc1,28,20,0,43,-9,0,nt
COc1cccc2[nH]c3c(N4CCC(C)CC4)ncnc3c12,19,41*,4,23,-14,17,24
Cc1cc(C)c(C(=O)NC2CC(C)(C)Cc3c2cnn3-c2ccccc2)o1 (stereo not given),20,45*,1,42,22,12,24
CC(C)C1OC(c2cccc(NC(=O)c3cccs3)c2)OCC1(C)C (stereo not given),39,44*,13,23,-40,-2,32*
COc1cc(/C=N/NC(=S)NCC2CCCO2)cc(OC)c1OC (stereo not given),9,10,10,16,-4,nt,nt
C/C(=N\OCc1ccc(C#N)cc1)c1ccc(S(=O)(=O)N(C)C)cc1,10,42*,-5,33,-4,21,41*
NC(=O)COC(=O)c1ccccc1SCC(=O)NC1CCCCCCC1,5,3,20,-7,1,nt,nt
O=C(NC1CCN(Cc2ccccc2)CC1)C1CCN(c2nnc(-n3cccc3)s2)CC1,-4,10,-1,16,9,32,nt
O=S(=O)(NCCSCc1ccc(Cl)cc1Cl)c1ccc2c(c1)OCCO2,19,45*,-10,28,-26,6,34*
Cc1ccc(S(=O)(=O)N(Cc2cccnc2)Cc2cc3ccccc3[nH]c2=O)cc1,3,28,7,21,-10,17,nt
Oc1cccc(/C=N/n2c(C3CCCCC3)n[nH]c2=S)c1,9,32,-2,26,27,-17,nt
COCc1c(C(=O)N/N=C/c2ccco2)nnn1-c1nonc1N,6,-20,4,-8,22,0,nt
CCN(CC(=O)NCc1ccc(Cl)cc1)C(=O)c1oc2ccccc2c1C,-12,6,1,11,12,14,nt
SMILES,TIM10 inh,tim10-1 inh,SKKanGAS inh,tim23-1 inh,PfHsp90 set2,NALP1 yeast inh,tim10-1 confirm
COc1cc(CN2C(=O)C(NC(=O)c3ccco3)(C(F)(F)F)C3=C2CC(C)(C)CC3=O)cc(OC)c1 (stereo not given),10,47*,-1,43,-34,20,27
COc1ccc(C)cc1NC(=O)N1CCCc2ccccc21,4,47*,-12,26,-5,6,15
CN(C)/C=N/S(=O)(=O)c1ccc(Cl)cc1,15,-3,-11,11,15,8,nt
O=C(CSc1nc2ccccc2o1)NC1CCS(=O)(=O)C1 (stereo not given),-2,-9,nt,-12,7,nt,nt
CC(=O)c1sc(NC(=O)c2c(F)cccc2F)nc1-c1ccccc1,27,52*,0,31,-24,-1,26
Cc1ccc(NC(=S)/N=C(\N)Nc2nc(C)c3cc(C)ccc3n2)c(C)c1,32,50*,11,48,19,1,37*
COc1ccc(N2CCN(C(=O)c3ccc4c(c3)OCO4)CC2)cc1,4,2,2,7,-24,19,nt
Cc1[nH]c(-c2ccc(F)cc2)cc1C(=O)N1CCN(c2ccccc2F)CC1,15,47*,46,49,12,24,40*
CCCOc1ccc(CNC(=S)Nc2ccccc2)cc1Cl,23,43*,-3,36,-34,-27,23
Cc1cc(C)[n+](Cc2ccccc2)cc1C(N)=O,-10,-14,-5,-7,7,nt,nt
COC(=O)c1cc(C(=O)Cc2ccccc2)c[nH]1,-2,-3,-1,10,nt,4,nt
Cc1ccc(S(=O)(=O)CCNC(=O)Cc2ccccc2)cc1,10,-1,-1,-9,-17,5,nt
Cc1cccn2c(=O)c(C=O)c(N3CCN(c4ccc(F)cc4)CC3)nc12,33,49*,-8,28,12,0,36*
O=C(N/N=C/c1ccccc1)c1cccc2ccccc12,27,11,2,4,-17,nt,nt
O=C(NNC(=S)Nc1cccc(Cl)c1)c1ccccc1OC(F)F,4,43*,-7,33,-9,16,28
Cc1ccccc1-c1nc(CS(=O)CC(=O)NCCc2ccc(Cl)cc2)c(C)o1 (stereo not given),7,44*,-5,26,3,6,-7
COc1ccc(C2C=C(C34CC5CC(CC(C5)C3)C4)NC(=S)N2)cc1OC (stereo not given),8,56*,-1,40,-36,12,17
COc1ccc(C)cc1NC(=O)NCCC1=CCCCC1,38,43*,-1,41,nt,18,31*
CCCCN(C(=O)CSc1nnc(-c2ccccc2)n1C)c1c(N)n(Cc2ccccc2)c(=O)[nH]c1=O,5,10,2,9,7,36,nt
